Assay outcomes (PubChem)
Rows were chosen to be rich in hits. Some 3.8% of all compounds tested hit in one or more screens of this group.
ELG1 DNA repair – inhibitors of ELG1-dependent DNA repair in HEK293T cells; Potency, µM (top dose mostly 46.1 µM), actives largely listed as inhibitors; 2.3% of 330,000 active; HEK293T ELG1-luciferase reporter, luminescence, 16 h; DNA damage induced by 5-fluorouridine; further: nearly all actives have a fitted effect of over 55% in size
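HEK293T cells expressing luciferase-tagged ELG1 (2,000/well) received 5-Fluorouridine plus compound or DMSO for 16 hr at 37 °C. Luciferase was read by ONE-Glo luminescence after 30 min at room temperature.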
IDH1 R132H inh – human IDH1 R132H inhibition; 0.093% of 390,000 active; Potency, µM (doses to about 76.6 µM), actives largely listed as inhibitors; IDH1-R132H enzyme, NADPH consumption, diaphorase/resazurin fluorescence; O75874; further: nearly all actives have a fitted effect of over 65% in size
Target sequence (O75874 whole entry R132H, stated change not applied): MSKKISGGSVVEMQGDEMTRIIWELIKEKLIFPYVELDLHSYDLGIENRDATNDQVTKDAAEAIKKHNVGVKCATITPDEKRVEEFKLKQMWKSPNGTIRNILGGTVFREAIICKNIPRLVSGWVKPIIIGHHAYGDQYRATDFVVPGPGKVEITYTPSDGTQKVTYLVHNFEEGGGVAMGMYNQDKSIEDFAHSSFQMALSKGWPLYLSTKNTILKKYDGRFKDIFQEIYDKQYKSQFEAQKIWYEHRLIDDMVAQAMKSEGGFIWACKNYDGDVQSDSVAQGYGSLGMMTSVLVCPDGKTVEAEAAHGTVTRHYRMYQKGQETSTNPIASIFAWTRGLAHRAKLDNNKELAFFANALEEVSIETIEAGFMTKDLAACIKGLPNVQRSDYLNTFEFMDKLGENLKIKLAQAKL
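IDH1-R132H (0.5 ug/mL) preincubated 30 min with compound, then NADPH (0.016 mM) and alpha-KG (2 mM) added; 80 min at RT, pH 7.5. Remaining NADPH coupled via diaphorase/resazurin to fluorescence (540/590 nm); concentration-response curves normalized to no-enzyme control.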
Nrf2 block – blocks Nrf2 signaling | A549 ARE-Fluc reporter, luciferase luminescence, 18-24 h | 2.1% of 360,000 active | Potency, µM (doses to about 46 µM), usual class: inhibitors; further: nearly all actives have a fitted effect of over 60% in size
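In this cell-based qHTS, ARE-driven firefly luciferase in A549 cells reports Nrf2 activity; the luminescent signal after BugLite lysis is the measured value, with a prior CellTiter-Fluor read for cell health.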
A549 viability – kills or reduces viability of A549 cells in Nrf2 counter-screen | A549 ARE-Fluc cells, CellTiter-Fluor viability, 18-24 h | Potency, µM (titrated, usually from 46 µM), most hits filed as inhibitors | 0.16% of 390,000 active | AID 504648
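A549 ARE-Fluc cells in 5% FBS OPTI-MEM, 5000 cells/well, rested 2 h then exposed to compounds in concentration-response for 18-24 h at 37 °C. Viability by CellTiter-Fluor fluorescence (Ex 405/Em 525) after 30 min; luciferase luminescence (BugLite, 15 min, RT) read afterwards.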
Nrf2 ARE act – Nrf2 pathway activation; AREc32 ARE-luciferase reporter (MCF7-derived line), luminescence, 24 h; Potency, µM (highest dose often 46.1 µM), most hits filed as activators; 0.31% of 410,000 active; further: nearly all actives have a fitted effect of over 65% in size
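AREc32 cells carrying an ARE-driven firefly luciferase reporter were seeded at 1000 cells/well in OPTI-MEM with 5% FBS, then exposed to compound for 24 hr at 37 deg C. Luminescence was read with Steady-Glo after 30 min at RT.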
ELG1 FLuc counter – luciferase inhibition in cell-free luciferin readout for ELG1 hits. shares compounds with ELG1 DNA repair. cell-free firefly luciferase luminescence counter-screen, ViewLux. Potency, µM (titrated, usually from 46.1 µM), usual class: inhibitors. 3% of 350 active. AID 624247
ELG1 Luc conf – confirmation of human ELG1-dependent DNA repair inhibitors; shares compounds with ELG1 DNA repair; Potency, µM (highest dose often 46.1 µM), actives largely listed as inhibitors; AID 624248; HEK293T ELG1-luciferase levels, luminescence; cells co-treated with 5-fluorouridine; 68% of 670 active; further: nearly all actives have a fitted effect of over 55% in size
ELG1-Luc MMS – MMS-stimulated human ELG1 repair inhibition, confirmed; shares compounds with ELG1 DNA repair; HEK293T luciferase-tagged ELG1 level, MMS stimulated; Potency, µM (titrated, usually from 46.1 µM), most hits filed as inhibitors; 53% of 670 active; further: nearly all actives have a fitted effect of over 60% in size
ELG1 5FU viab – confirmation of ELG1 repair inhibitors: viability with 5FU | shares compounds with ELG1 DNA repair | cell viability with 5-FU, ELG1-dependent repair | 670 tested, under 10 active | AID 624250 | Potency, µM (series often up to 46.1 µM), usual class: cytotoxic;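 further: ELG1-luc HEK293T cells cotreated with 5-fluorouridine at 10 µM final; viability measured 16 h after compound addition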
ELG1 MMS cell – confirmation of ELG1 repair inhibitors: viability with MMS | shares compounds with ELG1 DNA repair | Cell viability with MMS, ELG1-dependent DNA repair | Potency, µM (titrated, usually from 46.1 µM), most hits filed as cytotoxic | 33% of 670 active | AID 624251;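 further: ELG1-luc HEK293T cells co-treated with 10 µM MMS; viability read 16 h after compound addition; nearly all actives have a fitted effect of over 60% in size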
ELG1 unstim viab – counter-screen for ELG1 repair inhibitors: unstimulated cell viability | shares compounds with ELG1 DNA repair | cell viability counter-screen, unstimulated, luminescence | Potency, µM (top dose mostly 45.9 µM), actives largely listed as cytotoxic | 8% of 900 active;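 further: compound exposure lasted 16 hours before reading; nearly all actives have a fitted effect of over 55% in size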
FLuc enzyme – counter-screen for ELG1 repair inhibitors: firefly luciferase inhibition. shares compounds with ELG1 DNA repair. purified firefly luciferase, luminescence counter-screen. Potency, µM (series often up to 57.5 µM), most hits filed as inhibitors. 10% of 350 active
Hits are given with their value; – = inactive; ? = inconclusive; · = no result shown. The call rests on the fitted dose curve; in most records, active means well fitted curve in the direction sought with a large enough effect; inconclusive means small, poorly fitted or top-dose-only effect, or another doubt; inactive means no such curve, though single readings can be large; an effect the other way counts as inactive or inconclusive.

SMILES	ELG1 DNA repair	IDH1 R132H inh	Nrf2 block	A549 viability	Nrf2 ARE act	ELG1 FLuc counter	ELG1 unstim viab	FLuc enzyme	others
CCOc1ccc2cc(C#N)c(SCC(=O)N3CCOCC3)nc2c1	?	–	?	–	–	–	?	–
O=c1c(N2CCc3ccccc3C2)csc2ccccc12	·	–	·	–	?	·	·	·
COc1ccc(CCCc2nnc(SCC(=O)NN)o2)cc1	–	–	–	–	–	·	·	·
Cc1cc2c(s1)c1cnn(Cc3c(Cl)ccc(C)c3F)c(=O)c1n2C	·	·	–	–	·	·	·	·
O=C(Nc1cccc(Cl)c1Cl)c1cc(S(=O)(=O)NCc2ccc3c(c2)OCO3)ccc1F	·	–	·	–	–	·	·	·
CC(=O)c1ccc(NC(=O)c2noc3c2CSc2ccccc2-3)cc1	·	–	–	–	–	·	·	·
O=C(c1ccco1)N1CCN(CCOCCOc2cccc3ccccc23)CC1	?	–	–	–	–	·	·	·
CC(=O)Nc1c(Br)cc2c(c1Br)C(=O)c1ccccc1-2	·	–	–	–	–	·	·	·
Cc1ccc(CNC(=O)Cn2cc3c(n2)-c2c(oc(C(=O)N4CCOCC4)c2C)CC3)cc1	·	–	?	–	–	·	·	·
Cc1nccn1CCCNC(=O)CC1C(=O)NCCN1Cc1ccc(F)cc1Cl (stereo not drawn)	–	–	–	–	–	·	·	·
COc1ccccc1C(=O)Nc1ccnn1C1CCN(C(=O)c2ccoc2C)CC1	–	–	–	–	–	·	·	·
O=C(CCSCc1ccccc1F)N1CCN(c2ccc(F)cc2)CC1	·	–	·	–	–	·	·	·
Cc1cc2cc3c(cc2nc1SCC(=O)N1CCOCC1)OCO3	–	–	–	–	–	–	–	–
O=[N+]([O-])c1cc(-c2nc(-c3ccccc3)no2)ccc1N1CCCC1	·	–	–	–	–	·	·	·
COc1ccc(C(=O)Nc2nc(-c3ccccn3)cs2)cc1S(=O)(=O)N1CCOCC1	4.11µM	–	16.4µM	–	–	·	?	·	ELG1 Luc conf=12.5µM;ELG1-Luc MMS=22.3µM;ELG1 5FU viab=–;ELG1 MMS cell=28.1µM
CC(C)(C)OC(=O)NCc1ccc(NC(=O)c2nc[nH]c2C(=O)NCCCNC(=O)c2[nH]cnc2C(=O)Nc2ccc(CNC(=O)OC(C)(C)C)cc2)cc1	1.8µM	–	–	–	–	·	?	·	ELG1 Luc conf=2.2µM;ELG1-Luc MMS=13µM;ELG1 5FU viab=?;ELG1 MMS cell=25µM
COC(=O)c1ccc(OCC2c3cc(OC)c(OC)cc3CCN2C(C)=O)cc1 (stereo not drawn)	6.51µM	–	–	–	–	–	?	–	ELG1 Luc conf=9.97µM;ELG1-Luc MMS=?;ELG1 5FU viab=?;ELG1 MMS cell=?
O=C(Nc1ccccc1N1CCCC1)c1cc(S(=O)(=O)N2CCOCC2)ccc1Cl	–	–	?	–	–	·	·	·
Cc1ccc2c(c1)c(=O)c(C(=O)c1ccncc1)cn2CC(=O)Nc1ccccc1Cl	·	–	·	–	–	·	·	·
